The record followed here is PubChem BioAssay (NCI).

Where “and” joins values, the source holds several entries; their conditions need not be identical. Equal values may be shown once. About 79,000 compounds went through this panel and 15% of them were active in at least one assay; those are over-represented in the sample as a whole. The source holds several records for some structures; these can differ, active in one and inactive in another. Calls of active or inactive are those of the source. No stated cut-off is given here; in the data, active means growth inhibition above about 70%; inactive means the rest.

The first assay can be described thus: NCI Yeast Anticancer Drug Screen. Data for the bub3 strain (AID 167). Particulars: S. cerevisiae bub3 mutant strain, at 33.0 µM, stronger effect = higher value. The method in brief: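 Part of a panel of yeast mutants defective in DNA damage repair or cell cycle regulation. Each strain is grown with compound, and inhibition is calculated relative to solvent-treated cultures.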
For `CNC(=O)OCc1c(COC(=O)NC)c(C)n(-c2ccc(Cl)c(Cl)c2)c1C`, the growth inhibition was 97% (active).

For the compound `COc1ccc2nc(N/N=C/c3sccc3C)cc(C)c2c1`, the growth inhibition is 98% (active).

With `O=C(O)/C=C\C(=O)NNc1ccc(Br)cc1`, the growth inhibition was 99% (active).

For `S=c1[nH]nc(Cc2ccccc2)c(=S)[nH]1`, the growth inhibition was 94% (active).

As to `COc1ccc2nc3cccc([N+](=O)[O-])c3c(NCCCO)c2c1`, the growth inhibition is 97% (active).

In the case of `CCN(CC)CCSc1c2ccccc2nc2cc(NCC(=O)Nc3ccccc3-c3ccccc3NC(=O)CNc3ccc4c(SCCN(CC)CC)c5ccccc5nc4c3)ccc12`, the growth inhibition was 92% (active).

With `Cc1ccc(N(C=O)c2c([N+](=O)[O-])cc([N+](=O)[O-])c3c2=[N+]([O-])CN=3)cc1`, the growth inhibition was 72% (active).

In the case of `COc1ccc(C(=O)OCCc2ccccc2)cc1`, the growth inhibition is 34% (inactive).

Regarding `COc1ccc(C(=O)NCCN(C)C)c2nc3ccccc3cc12`, the growth inhibition is 9% (inactive).

On to `NCC(O)CSCc1ccc(Cl)cc1` (stereo not drawn), for which the growth inhibition was 20% (inactive).

In the case of `CN(C)/N=N/c1nc[nH]c1C(N)=O`, the growth inhibition was 46% (inactive).

On to `O=c1[nH]c(=O)n(CCCO)cc1F`, for which the growth inhibition is -37% (inactive).

Regarding `COc1ccc(/C(=N/O)c2ccccc2C2=Nc3ccccc3C(NCc3ccccc3)O2)cc1C` (stereo not drawn), the growth inhibition was 48% (inactive).

In the case of `CCCC(=O)OC(OC(=O)CCC)c1ccc([N+](=O)[O-])o1`, the growth inhibition was -3% (inactive).

For `O=C(/C(=C/c1ccccc1)CBr)c1ccccc1`, the growth inhibition is 94% (active).

As for `O=C(Cc1ccccc1F)NC1=C(Cl)C(=O)c2ccccc2C1=O`, the growth inhibition was 47% (inactive).

As to `Cc1cccc(N2CCN(C(=O)/C(=C/c3ccccc3)NC(=O)c3ccccc3)CC2)c1`, the growth inhibition was 41% (inactive).

Consider `c1cc(Nc2ccc3c(c2)OCO3)c2cc(C3CCCCC3)ccc2n1`, for which the growth inhibition is 8% (inactive).

For the compound `Cc1ccc2nc(N/N=C/c3ccc(C)s3)cc(C)c2c1`, the growth inhibition is 99% (active).

In the case of `COc1cc(NCCCCCNC(C)C)c2ncccc2c1Cl`, the growth inhibition was 11% (inactive).

As to `COc1ccc2cc(CN3CCC(C4CCN(Cc5ccc6cc(OC)ccc6c5)CC4)CC3)ccc2c1`, the growth inhibition was -20% (inactive).

In the case of `CC(=O)O/N=C/c1c2ccccc2cc2ccccc12`, the growth inhibition was 47% (inactive).

For `CC[C@@]1(OC(=O)CN(C)C)C(=O)OCc2c1cc1n(c2=O)Cc2cc3ccccc3nc2-1`, the growth inhibition is 90% (active).

As to `CC1(C)CC(=O)C(C(CC(c2ccccc2)c2cc3c(cc2O)OCO3)C2=C(O)CC(C)(C)CC2=O)=C(O)C1` (stereo not drawn), the growth inhibition is 63% (inactive).

As to `CCCCCCC(CCl)c1sc(-c2csc(CCNC(=O)OC(C)(C)C)n2)nc1C(=O)OC` (stereo not drawn), the growth inhibition was 8% (inactive).

On to `CCOC(=O)C1=C(C)NC(C)=C(C(=O)OCC)C1c1cccc([N+](=O)[O-])c1`, for which the growth inhibition is 22% (inactive).

For `Cc1ccc2c(/C=C/c3ccc(N(C)C)cc3)ccnc2c1C`, the growth inhibition is 58% (inactive).

For the compound `O=C1C(Br)=CC(Br)(Br)C=C1Br`, the growth inhibition is 96% (active).

Still in this assay, the particulars now being: S. cerevisiae bub3 mutant strain, at 50.0 µM (retest, dose inferred, filed as 5.0), stronger effect = higher value.
As to `CNC(=O)OCc1c(COC(=O)NC)c(C)n(-c2ccc(Cl)c(Cl)c2)c1C`, the growth inhibition was 9% (inactive).

Consider `COc1ccc2nc(N/N=C/c3sccc3C)cc(C)c2c1`, for which the growth inhibition was 98% (active).

As to `CCCCCCCCCCCC[N+](C)(C)Cc1ccccc1` (tested in a mixture with another compound), the growth inhibition is 100% (active) and 99% (active).

Regarding `CC(C)c1ccc(O)c(=O)cc1`, the growth inhibition is 48% (inactive) and 56% (inactive) and -2% (inactive).

Take `O=C(O)/C=C\C(=O)NNc1ccc(Br)cc1`: the growth inhibition is 97% (active).

As for `S=c1[nH]nc(Cc2ccccc2)c(=S)[nH]1`, the growth inhibition was 79% (active).

In the case of `COc1ccc2nc3cccc([N+](=O)[O-])c3c(NCCCO)c2c1`, the growth inhibition is 99% (active).

As to `CCN(CC)CCSc1c2ccccc2nc2cc(NCC(=O)Nc3ccccc3-c3ccccc3NC(=O)CNc3ccc4c(SCCN(CC)CC)c5ccccc5nc4c3)ccc12`, the growth inhibition is 89% (active).

For `Cc1ccc(N(C=O)c2c([N+](=O)[O-])cc([N+](=O)[O-])c3c2=[N+]([O-])CN=3)cc1`, the growth inhibition was 98% (active).

Regarding `Nc1ccccc1SSc1ccccc1N`, the growth inhibition is 99% (active) and 28% (inactive).

Consider `COc1ccc(C(=O)OCCc2ccccc2)cc1`, for which the growth inhibition was 79% (active).

Regarding `COc1ccc(C(=O)NCCN(C)C)c2nc3ccccc3cc12`, the growth inhibition is 36% (inactive).

Take `NCC(O)CSCc1ccc(Cl)cc1` (stereo not drawn): the growth inhibition is 64% (inactive).

As to `O=c1[nH]c(=O)n(CCCO)cc1F`, the growth inhibition was 15% (inactive).

Take `CCCCCCCCCCCC[N+](C)(C)C`: the growth inhibition was 95% (active) and 98% (active) and 100% (active).

Regarding `COc1ccc(/C(=N/O)c2ccccc2C2=Nc3ccccc3C(NCc3ccccc3)O2)cc1C` (stereo not drawn), the growth inhibition was 93% (active).

On to `CCCC(=O)OC(OC(=O)CCC)c1ccc([N+](=O)[O-])o1`, for which the growth inhibition is 7% (inactive).

As for `O=C(/C(=C/c1ccccc1)CBr)c1ccccc1`, the growth inhibition was 94% (active).

Take `O=C(Cc1ccccc1F)NC1=C(Cl)C(=O)c2ccccc2C1=O`: the growth inhibition is 70% (active).

Regarding `Cc1cccc(N2CCN(C(=O)/C(=C/c3ccccc3)NC(=O)c3ccccc3)CC2)c1`, the growth inhibition is 38% (inactive).

As for `OCC(O)C(O)C(O)C(O)c1nc2ccccc2[nH]1` (stereo not drawn), the growth inhibition was 12% (inactive) and -1% (inactive).

Take `c1cc(Nc2ccc3c(c2)OCO3)c2cc(C3CCCCC3)ccc2n1`: the growth inhibition is 98% (active).

As for `Cc1ccc2nc(N/N=C/c3ccc(C)s3)cc(C)c2c1`, the growth inhibition is -10% (inactive).

Turning to `COc1cc(NCCCCCNC(C)C)c2ncccc2c1Cl`, the growth inhibition is 38% (inactive).

Turning to `COc1cccc2c1C(=O)c1c(O)c3c(c(O)c1C2=O)CC(O)(C(=O)CO)CC3OC1CC(N)C(O)C(C)O1` (stereo not drawn), the growth inhibition was 13% (inactive) and 16% (inactive) and 76% (active).

As for `COc1ccc2cc(CN3CCC(C4CCN(Cc5ccc6cc(OC)ccc6c5)CC4)CC3)ccc2c1`, the growth inhibition was 0% (inactive).

Consider `CC(=O)O/N=C/c1c2ccccc2cc2ccccc12`, for which the growth inhibition is 84% (active).

For `CC[C@@]1(OC(=O)CN(C)C)C(=O)OCc2c1cc1n(c2=O)Cc2cc3ccccc3nc2-1`, the growth inhibition was 93% (active).

Take `CC1(C)CC(=O)C(C(CC(c2ccccc2)c2cc3c(cc2O)OCO3)C2=C(O)CC(C)(C)CC2=O)=C(O)C1` (stereo not drawn): the growth inhibition is 99% (active).

On to `CCCCCCC(CCl)c1sc(-c2csc(CCNC(=O)OC(C)(C)C)n2)nc1C(=O)OC` (stereo not drawn), for which the growth inhibition was 47% (inactive).

In the case of `CCOC(=O)C1=C(C)NC(C)=C(C(=O)OCC)C1c1cccc([N+](=O)[O-])c1`, the growth inhibition is 40% (inactive).

Regarding `COc1nc(N)c(N=CC(OC(C)=O)C(OC(C)=O)C(COC(C)=O)OC(C)=O)c(=O)n1C` (stereo not drawn), the growth inhibition is -7% (inactive) and -8% (inactive) and -4% (inactive).

On to `Cc1ccc2c(/C=C/c3ccc(N(C)C)cc3)ccnc2c1C`, for which the growth inhibition was 81% (active).

In the case of `Cc1cc(SC#N)ccc1O`, the growth inhibition is 94% (active) and 80% (active).

On to `O=C1C(Br)=CC(Br)(Br)C=C1Br`, for which the growth inhibition was 99% (active).
